Laboratory results from PubChem BioAssay (Tox21).
Records with an inconclusive call do not appear. Calls of active or inactive are those of the source. Unless noted, calls come from the whole dose curve; as a rule, active = well fitted curve in the direction sought with a large enough effect in the repeat runs; inconclusive = weak or mixed curves; inactive = flat fitted curve, though single readings scatter.

Assays:
[1] = qHTS assay to test for compound auto fluorescence at 535 nm (green) in HEK293 cells (AID 720680)
[2] = qHTS assay to test for compound auto fluorescence at 460 nm (blue) in HEK293 cell free culture (AID 720681)
Procedure, shortened: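 Blue fluorescence (Ex 405/Em 460 nm, triamterene-equivalent) was read immediately after pin transfer of compound or DMSO into medium (DMEM, 10% FBS) without cells.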

[3] = qHTS assay to test for compound auto fluorescence at 535 nm (green) in HEK293 cell free culture (AID 720682)
Procedure, shortened: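 Each library compound, or DMSO control, is added by pintool to medium alone, comprising DMEM and 10% FBS. Emission at 535 nm following 485 nm excitation is quantified against fluorescein.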

[4] = qHTS assay to test for compound auto fluorescence at 590 nm (red) in HEK293 cell free culture (AID 720683)
Procedure, shortened: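 Red-channel autofluorescence of compounds in culture medium (DMEM, 10% FBS), no cells, measured at 540/590 nm. Rose Bengal sodium is the reference fluorophore for equivalence.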

[5] = qHTS assay to test for compound auto fluorescence at 590 nm (red) in HepG2 cell free culture (AID 720684)
Procedure, shortened: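 Steps: dispense MEM/10% FBS medium, no cells; pin compound or DMSO vehicle; read red channel, Ex/Em 540/590 nm. Output given as Rose Bengal sodium equivalents.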

[6] = qHTS assay to test for compound auto fluorescence at 460 nm (blue) in HepG2 cell free culture (AID 720685)
Procedure, shortened: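 Compound (23 nL) or DMSO pinned into cell-free MEM with 10% FBS; blue fluorescence read at 405/460 nm excitation/emission, expressed as auto-fluorescence equivalency to triamterene.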

[7] = qHTS assay to test for compound auto fluorescence at 535 nm (green) in HepG2 cell free culture (AID 720686)
[8] = qHTS assay to test for compound auto fluorescence at 460 nm (blue) in HepG2 cells (AID 720687)
Procedure, shortened: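 Blue-channel autofluorescence (Ex/Em 405/460 nm, triamterene-equivalent) was measured after 1 hr compound exposure at 37 C, 5% CO2. Cells were HepG2, plated overnight at 37 C in MEM plus 10% FBS.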

[9] = molecular target: Glucocorticoid receptor (Homo sapiens) (UniProt P04150); assay: qHTS assay to identify small molecule agonists of the glucocorticoid receptor (GR) signaling pathway (AID 720691; active = well fitted activation curve with a large enough effect in the signal ratio in the repeat runs, not every such curve was filed as active; the % refers to the signal ratio)
Procedure, shortened: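 Fluorescence intensity from LiveBLAzer B/G FRET substrate (2 h, room temperature) reports beta-lactamase expression driven by the glucocorticoid response element in GR-bla HeLa cells after 18 h compound exposure at 37 C.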

[10] = molecular target: Glucocorticoid receptor (Homo sapiens) (UniProt P04150); assay: qHTS assay to identify small molecule antagonists of the glucocorticoid receptor (GR) signaling pathway (AID 720692; active = well fitted inhibition curve with a large enough effect in the signal ratio in the repeat runs, not every such curve was filed as active; the % refers to the signal ratio)
Procedure, shortened: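 HeLa GR-bla cells; cmpd + dex 5 nM final, 18 h 37 C; LiveBLAzer B/G FRET substrate 2 h RT; fluorescence intensity read. Antagonist mode, qHTS.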

Measured: Potency

Chain of Glucocorticoid receptor (Homo sapiens) (P04150 whole entry, looked up): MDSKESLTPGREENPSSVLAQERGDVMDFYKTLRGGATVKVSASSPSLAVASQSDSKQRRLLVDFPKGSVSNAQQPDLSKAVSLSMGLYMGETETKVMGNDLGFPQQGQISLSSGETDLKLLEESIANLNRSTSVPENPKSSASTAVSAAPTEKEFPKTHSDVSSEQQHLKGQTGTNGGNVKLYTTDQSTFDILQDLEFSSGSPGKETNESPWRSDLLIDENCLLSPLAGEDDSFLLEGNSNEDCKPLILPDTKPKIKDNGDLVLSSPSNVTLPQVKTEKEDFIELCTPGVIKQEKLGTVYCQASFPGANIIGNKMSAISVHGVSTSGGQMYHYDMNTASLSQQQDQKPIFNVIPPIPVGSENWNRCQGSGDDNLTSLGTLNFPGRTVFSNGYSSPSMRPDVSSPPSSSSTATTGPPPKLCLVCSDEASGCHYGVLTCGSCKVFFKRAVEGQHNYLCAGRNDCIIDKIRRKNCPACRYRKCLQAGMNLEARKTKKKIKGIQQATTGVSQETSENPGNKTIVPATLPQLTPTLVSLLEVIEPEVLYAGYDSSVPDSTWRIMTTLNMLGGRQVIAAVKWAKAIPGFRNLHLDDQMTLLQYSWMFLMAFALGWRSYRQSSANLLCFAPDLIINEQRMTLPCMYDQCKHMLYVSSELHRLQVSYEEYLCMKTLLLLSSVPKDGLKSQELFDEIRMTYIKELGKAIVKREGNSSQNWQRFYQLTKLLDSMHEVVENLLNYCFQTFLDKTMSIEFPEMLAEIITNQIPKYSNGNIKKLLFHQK

CCCC(=O)OC/C=C(\C)CCC=C(C)C
inactive: [1] | [2] | [3] | [4] | [5] | [6] | [7] | [8] | [9] | [10]

CN1C[C@@H]2C[C@H]1CN2c1cc2c(cc1F)c(=O)c(C(=O)O)cn2C1CC1
inactive: [1] | [2] | [3] | [4] | [5] | [6] | [7] | [8] | [9] | [10]

CC(=O)OC1CCCCC1C(C)(C)C (stereo not drawn)
inactive: [1] | [2] | [3] | [4] | [5] | [6] | [7] | [8] | [9]

CC1OCCC1=O (stereo not drawn)
inactive: [1] | [2] | [3] | [4] | [5] | [6] | [7] | [8] | [9] | [10]

CC1c2ccccc2CN1NC(=O)c1ccc(Cl)c(S(N)(=O)=O)c1 (stereo not drawn)
inactive: [1] | [2] | [3] | [4] | [5] | [6] | [7] | [8] | [9] | [10]

CC(=O)OCC(=O)Nc1cc(C#N)cc(NC(=O)COC(C)=O)c1Cl
inactive: [1] | [2] | [3] | [4] | [5] | [6] | [7] | [8] | [9] | [10]

C=CCSSCCC
inactive: [1] | [2] | [3] | [4] | [5] | [6] | [7] | [8] | [9] | [10]

COC(C)(OC)OC
inactive: [1] | [2] | [3] | [4] | [5] | [6] | [7] | [8] | [9] | [10]

CC(=O)OC(C)=O
inactive: [1] | [2] | [3] | [4] | [5] | [6] | [7] | [8] | [9]

C/C=C(\C)C(=O)OCCc1ccccc1
inactive: [1] | [2] | [3] | [4] | [5] | [6] | [7] | [8] | [9] | [10]

CCO
inactive: [1] | [2] | [3] | [4] | [5] | [6] | [7] | [8] | [9]

CN(C)CCCO[C@@H]1[C@H]2OC(C)(C)O[C@H]2O[C@@H]1C(O)CO (stereo partly drawn)
inactive: [1] | [2] | [3] | [4] | [5] | [6] | [7] | [8] | [9] | [10]

CC(C)=CCC[C@@](C)(O)[C@H]1CC=C(C)CC1
inactive: [1] | [2] | [3] | [4] | [5] | [6] | [7] | [8] | [9] | [10]

CC(=O)CC(=O)OC(C)(C)C
inactive: [1] | [2] | [3] | [4] | [5] | [6] | [7] | [8] | [9]

CCC(C)OC(C)CC (stereo not drawn)
inactive: [1] | [2] | [3] | [4] | [5] | [6] | [7] | [8] | [9] | [10]

CCCc1ccc(O)cc1
inactive: [1] | [2] | [3] | [4] | [5] | [6] | [7] | [9]

N[C@@H](Cc1ccc(O)cc1)C(=O)O
inactive: [1] | [2] | [3] | [4] | [5] | [6] | [7] | [9] | [10]

OCC(O)CN1CCN(c2ccccc2)CC1 (stereo not drawn)
inactive: [1] | [2] | [3] | [4] | [5] | [6] | [7] | [8] | [9] | [10]

O=[N+]([O-])c1c(Cl)cc(Cl)cc1Cl
inactive: [1] | [2] | [3] | [4] | [5] | [6] | [7] | [8] | [10]

Cc1ccnc(N)c1
inactive: [1] | [2] | [3] | [4] | [5] | [6] | [7] | [8] | [9] | [10]

CCCCOCCOC(=O)COc1ccc(Cl)cc1Cl
inactive: [1] | [2] | [3] | [4] | [5] | [6] | [7] | [8] | [9] | [10]

C/C=C(\C)C(C)=O
inactive: [1] | [2] | [3] | [4] | [5] | [6] | [7] | [10]

CC(CO)(CO)CO
inactive: [1] | [2] | [3] | [4] | [5] | [6] | [7] | [8] | [10]

CC/C=C\CCOC(=O)c1ccccc1O
inactive: [1] | [2] | [3] | [4] | [5] | [6] | [7] | [9] | [10]
